Measured values published in PubChem BioAssay (EPA / NIEHS).
Records with an inconclusive call do not appear. The source made the active and inactive calls. Rule for the calls, unless noted: active = hit-call score of the fitted dose curve at least 0.9, where 1 is the maximum; inconclusive = response in the unintended direction; inactive = score below 0.9.

Tests used:
[1] = CCTE_Mundy_HCI_iCellGluta_NOG_NeuronCount: CCTE's Neurite Outgrowth Assay in iCellGluta cells for Neuron Count, Mundy Lab (AID 2284340);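 note: cells fixed about 48 h after compound addition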
In short: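 Neuron count read by automated high-content imaging of Hoechst 33342 and betaIII-tubulin/Alexa Fluor-488 labelling in human iPSC glutamatergic neurons. Activity fitted relative to DMSO.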

[2] = CCTE_Mundy_HCI_iCellGluta_NOG_NeuriteCount: CCTE's Neurite Outgrowth Assay in iCellGluta cells for Neurite Count, Mundy Lab (AID 2284342);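 note: chemical exposure about 48 hours starting 2 hours after plating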
SERPINA7 (gene 6906) = assay: CCTE_GLTED_hTBG: CCTE's human Thyroxine-binding Globulin (TBG) Inhibition Assay, Great Lakes Toxicology and Ecology Division (GLTED) Lab (AID 2284343);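 note: active chemicals lower fluorescence versus DMSO baseline by displacing probe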
In short: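 Human TBG incubated 2 h with test chemical; displacement of ANSA probe read by fluorescence, 380 nm excitation/475 nm emission. Loss of signal relative to DMSO.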

[3] = Tanguay_ZF_120hpf_MO24: Oregon State University Tanguay Lab 24 Hour Post-fertilization zebrafish Assay for Mortality (AID 2284389; active = hit-call score of the fitted dose curve at least 0.9, where 1 is the maximum; inactive = score below 0.9)
In short: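 Dechorionated wild-type zebrafish embryos, 1 per well, statically exposed from 6 hpf at 28C, 0.64% DMSO final. Mortality scored as binary present/absent at 24 hpf by brightfield microscopy, relative to DMSO.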

[4] = Tanguay_ZF_120hpf_DP24: Oregon State University Tanguay Lab 24 Hour Post-fertilization zebrafish Assay for Delayed Development (AID 2284390; active = hit-call score of the fitted dose curve at least 0.9, where 1 is the maximum; inactive = score below 0.9)
In short: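 Dechorionated 5D wild-type zebrafish embryos exposed statically from 6 hpf, one per well, 0.64% DMSO final, 28 C, sealed and dark. Developmental progression scored at 24 hpf by brightfield as binary present/absent; dead embryos excluded.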

[5] = Tanguay_ZF_120hpf_CRAN: Oregon State University Tanguay Lab 120 Hour Post-fertilization zebrafish Assay for Craniofacial Malformation (AID 2284397; active = hit-call score of the fitted dose curve at least 0.9, where 1 is the maximum; inactive = score below 0.9)
In short: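 Dechorionated Tropical 5D wild-type zebrafish embryos, one per well, were statically exposed from 6 to 120 hpf at 28C in 0.64% DMSO, with 5uM trimethyltin chloride as positive control. Craniofacial malformation was scored present/absent by brightfield microscopy, relative to DMSO.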

[6] = CCTE_Deisenroth_H295R-HTRF_384WELL_ESTRADIOL: CCTE's H295R-HTRF Assay Evaluation of Estradiol Concentration, Deisenroth Lab (AID 2284361; active = hit-call score of the fitted dose curve at least 0.9, where 1 is the maximum; inactive = score below 0.9); conditions: actives raise or lower the signal
In short: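 H295R cells exposed 48 h to chemicals at 0.001 - 100 uM final (nine points, triplicate); estradiol in conditioned medium measured by HTRF immunoassay, fitted bidirectionally versus DMSO. Viability by CellTiter-Glo on same plates.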

[7] = CCTE_Deisenroth_H295R-HTRF_384WELL_TESTOSTERONE: CCTE's H295R-HTRF Assay Evaluation of Testosterone Concentration, Deisenroth Lab (AID 2284373; active = hit-call score of the fitted dose curve at least 0.9, where 1 is the maximum; inactive = score below 0.9); conditions: actives raise or lower the signal
In short: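 Testosterone secreted into medium was quantified by direct HTRF immunoassay after a 48 h treatment of H295R adrenocortical cells (nine concentrations, 0.001–100 uM final). Gain or loss fitted relative to DMSO; CellTiter-Glo viability read on same plates.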

[8] = CCTE_Deisenroth_H295R-HTRF_384WELL_CTOX: Cytotoxicity Assessment in CCTE's H295R-HTRF Assay, Deisenroth Lab (AID 2284380)
In short: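 H295R adrenocortical carcinoma cells plated 24 h, then exposed 48 h to nine-point series 0.001–100 uM final, triplicate, n=5. ATP measured by CellTiter-Glo 2.0 luminescence on same plates after medium collection; loss versus DMSO.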

With `O=C1C2(Cl)C3(Cl)C4(Cl)C(Cl)(Cl)C5(Cl)C3(Cl)C1(Cl)C5(Cl)C24Cl` (stereo not given) the AC50 [1] was 17.9 µM (active), the AC50 [2] was 21.6 µM (active) and the outcome (SERPINA7 (gene 6906)) was “inactive”.

For `O=[N+]([O-])c1ccc(O)c([N+](=O)[O-])c1`, the AC50 (SERPINA7 (gene 6906)) was 21.9 µM (active).

In the case of `O=C1C(Cl)=C(Cl)C(=O)c2ccccc21`, the AC50 (SERPINA7 (gene 6906)) is reported as 43.7 µM (active).

With `CC1(C)CCC(Cc2ccc(Cl)cc2)C1(O)Cn1cncn1` (stereo not given) the AC50 (SERPINA7 (gene 6906)) was 30.1 µM (active).

With `CC(C)(C)CC(C)(C)c1ccc(O)cc1` the AC50 (SERPINA7 (gene 6906)) was 5.79 µM (active).

In the case of `CC(C)(c1ccccc1)c1ccc(O)c(C(C)(C)c2ccccc2)c1`, the AC50 (SERPINA7 (gene 6906)) is reported as 7.35 µM (active).

In the case of `O=C(O)C(F)(F)C(F)(F)C(F)(F)C(F)(F)C(F)(F)C(F)(F)F`, the outcome [1] is reported as “inactive”, the outcome [3] is reported as “inactive” and the outcome [4] is reported as “inactive”. The outcome [5] was “inactive”.

For `CCC1(c2ccc(N)cc2)CCC(=O)NC1=O` (stereo not given), the outcome [6] was “inactive”, the outcome [7] was “inactive” and the outcome [8] was “inactive”.
